# Screening results: PubChem BioAssay, National Center for Advancing Translational Sciences (NCATS)
# TDP1 cell noCPT: qHTS for Inhibitors of human tyrosyl-DNA phosphodiesterase 1 (TDP1): qHTS in cells in absence of CPT; DT40 Tdp1-/- hTDP1 cells, no CPT, ATP luminescence, 48 h; Potency, µM (highest dose often 46.2 µM), hits mostly inhibitors; actives 15% (n = 420,000); also: nearly all actives have a fitted effect of over 55% in size
#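 Camptothecin absent (DMSO only). Human TDP1-complemented DT40 knockout cells, 400 cells/well, 37 °C for minimum 48 hr; ATP measured via CellTiter-Glo, 30 min dark incubation, luminescence.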
# BCR signal inh: chronic active BCR signaling inhibition; AID 493014; ABC-DLBCL IkBa-CBG/CBR reporter, luminescence ratio, 4 h; actives 0.05% (n = 340,000); Potency, µM (titrated, usually from 46.1 µM), usual class: inhibitors; active = well fitted inhibition curve with a large enough effect in the signal ratio, with a control signal flat, not every such curve was filed as active; inconclusive = small, poorly fitted or top-dose-only effect, or effect the other way, or a change in a side signal; the % refers to the signal ratio
#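 TMD8 ABC-DLBCL cells carrying doxycycline-inducible green luciferase fused to IkappaBalpha plus unfused red luciferase were exposed to compounds (up to 46 uM) for 4 hrs at 37C. Activity came from the overlap-corrected green/red luminescence ratio.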
# IL1B secr inh: inhibitors of inflammasome signaling (IL-1 beta secretion) | actives 4.7% (n = 360,000) | THP-1 LPS/ATP IL-1B secretion, AlphaLISA, 16 h; hits give low values | activity change, % at 57.5 µM; in the data active = activity change below about -50%; inconclusive = mostly about -30% to -49%
#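 Secreted IL-1B measured by AlphaLISA bead assay after 16 h compound exposure of THP-1 cells; compounds (final up to 57.5 uM) added 1 h before LPS (250 ng/mL) and ATP (1.25 mM) stimulation; lower signal means less secretion.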
# SW480 rereplic: DNA re-replication induction in SW480 cells | SW480 DNA re-replication, Hoechst DNA content imaging, 48 h | Potency, µM (top dose mostly 46.1 µM), usual class: activators | actives 1.8% (n = 340,000) | AID 624297; also: nearly all actives have a fitted effect of over 55% in size
#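 Image-based read-out: total Hoechst fluorescence of nuclei (405 nm excitation, 500-530 nm emission), with hits raising the fraction of high-intensity nuclei. SW480 colon cells incubated 48 hr with compounds at 37 C.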
# MCF10A rereplic: DNA re-replication induction in MCF 10a cells; MCF 10A DNA re-replication, Hoechst nuclear intensity, 48 h; Potency, µM (titrated, usually from 46.1 µM), actives largely listed as activators; actives 2.9% (n = 350,000); AID 624296; also: nearly all actives have a fitted effect of over 50% in size
# TDP1 cell CPT: DT40-hTDP1 cell growth loss with CPT | Potency, µM (titrated, usually from 46.2 µM), hits mostly inhibitors | actives 12% (n = 420,000) | chicken DT40 Tdp1-/-;hTDP1 cells + 20 nM CPT, ATP luminescence, 48 h; also: nearly all actives have a fitted effect of over 55% in size
#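 Chicken DT40 Tdp1-/- cells complemented with human TDP1, 400 cells/well, exposed to compounds plus 20 nM camptothecin for at least 48 h at 37 C; viability read as ATP content by CellTiter-Glo luminescence.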
# Hits are given with their value; . = inactive; ? = inconclusive; / = no result given; [ ] = another dose, or the depositor's remark. A selection: hits, their analogues and other compounds. The true share with any hit is near 19%. Unless noted, calls follow the shape of the dose curve; as a rule, active = well fitted curve in the direction sought with a large enough effect; inconclusive = small, poorly fitted or top-dose-only effect, or another doubt; inactive = no such curve, though single readings can be large; an effect the other way counts as inactive or inconclusive.
SMILES,TDP1 cell noCPT,BCR signal inh,IL1B secr inh,SW480 rereplic,MCF10A rereplic,TDP1 cell CPT
O=c1oc2ccc3ccccc3c2cc1-c1nnc(Nc2ccc(Cl)cc2Cl)s1,.,/,/,/,/,.
CCN(C(=O)Cn1nnc2sc3c(c2c1=O)CCC(C(C)(C)C)C3)c1cccc(C)c1 (stereo not drawn),21µM,/,/,/,/,16µM
Cc1ccc(NC(=S)N2CCN(S(=O)(=O)c3ccc(F)cc3)CC2)cc1,.,.,.,?,.,.
Cc1c(C(=O)NCc2ccccc2Cl)sc2nc3n(c(=O)c12)CCCC3,23µM,/,/,/,/,?
O=C(c1ccccc1)N1CCN(CCc2ccncc2)CC1,.,/,/,/,/,.
Nc1ncccc1OCc1cccc(C(F)(F)F)c1,6.5µM,.,-51,.,.,.
Cc1ccc(C)c(/C=N/n2cc(-c3ccccc3)[nH]c2=S)c1,?,.,.,.,?,?
COC(=O)[C@@]12CCCN1[C@H](c1ccc(-c3cccc(Cl)c3)cc1)[C@H]1C(=O)N(C)C(=O)[C@H]12,9.2µM,.,.,.,?,23µM
N#Cc1sc2nccc(Nc3ccccc3)c2c1N,2.1µM,/,.,23µM,?,?
COc1ccc(F)cc1C(=O)C1CCCN(C(=O)c2ccccc2N(C)C)C1 (stereo not drawn),18.4µM,.,.,?,.,?
Cc1cc(C)c(C)c(S(=O)(=O)N2CCN(CC(=O)c3c(N)n(Cc4ccccc4)c(=O)n(C)c3=O)CC2)c1C,?,.,.,?,13µM,?
CC(=O)N1CCC2(CC1)CN(c1ccncc1)C2,.,/,/,/,/,.
COc1ccc(Cl)cc1NC(=O)COC(=O)CCCC1=NS(=O)(=O)c2ccccc2N1,.,.,.,.,.,.
CC(C)CC1NC(=O)c2cc3ccccc3cc2-n2c1nc1ccc(F)cc1c2=O (stereo not drawn),23µM,/,.,/,/,23µM
CCc1ccc(S(=O)(=O)N/N=C\c2ccc3c(c2)OCO3)cc1,.,.,.,.,.,.
COc1cc(NC(=O)c2cc(S(=O)(=O)N3CCCCC3)ccc2N2CCOCC2)cc(OC)c1,20.6µM,.,.,.,.,20.6µM
CCN1C(=O)S/C(=C/c2c(OCc3ccc(C(=O)O)cc3)ccc3ccccc23)C1=O,?,?,.,.,6.5µM,.
CC(C)C[C@@H](CN1CCCC1CN1C(=S)NC[C@@H]1Cc1ccccc1)N1C[C@H](Cc2ccccc2)N(CC2CCCCC2)C1=S (stereo partly drawn),?,/,.,/,/,?
O=C(CNC1CCCCC1)NN=C(c1ccccc1)c1ccccc1,?,?,-64,.,.,?
Cc1cccc(NC(=O)CSc2c(C)cnc3c2c(=O)n(C)c(=O)n3C)c1C,?,.,/,/,/,.
COc1ccc(-c2nn(C)c(=O)c3ccccc23)cc1NC(=O)COc1ccc(C)cc1,18µM,.,.,.,.,23µM
O=C(N1CCOCC1)N1c2ccccc2Sc2ccccc21,23.1µM,.,.,.,.,?
CCn1nc(C)c(CN2CCC(n3nccc3NC(=O)c3ccc4c(c3)OCO4)CC2)c1C,.,.,.,.,.,.
Cc1ccc(CN2CCCN(C)CC2)c(C)c1,?,.,.,.,20.6µM,?
CCOC(=O)C1=CCN(S(=O)(=O)c2ccccc2C)C1c1ccc(C)cc1 (stereo not drawn),?,/,.,/,/,?
SMILES,TDP1 cell noCPT,BCR signal inh,IL1B secr inh,SW480 rereplic,MCF10A rereplic,TDP1 cell CPT
CCOC(=O)c1ccc(N2CC(O)=C(c3nc4ccccc4c(=O)[nH]3)C2=N)cc1,10µM,.,.,.,21µM,?
CCOC(=O)C1=CC[C@@H](c2ccccc2)N(S(=O)(=O)c2ccc(C)cc2)[C@H]1C#N,?,/,.,/,/,?
Nc1cccc2c1C(=O)N(Cc1cccc(Cl)c1)C2=O,.,?,.,?,16µM,.
O=C(Nc1ccccc1Cl)C(Cl)C(=O)c1ccccc1 (stereo not drawn),13µM,.,-68,.,.,15µM
CCCOC(=O)c1ccc(NC(=O)Cn2nnc3sc4c(c3c2=O)CCC(C(C)(C)C)C4)cc1 (stereo not drawn),8.2µM,/,/,/,/,18µM
O=C(CCS(=O)(=O)c1nc(-c2cccs2)cc(C(F)(F)F)n1)Nc1ccc(F)c(Cl)c1,9.2µM,/,/,/,/,4.6µM
O=C(NNC(=S)Nc1ccc(F)cc1)C1CC1c1ccc(Cl)cc1 (stereo not drawn),?,.,.,.,?,?
CC(C)c1cc(C(=O)N/N=C/c2c[nH]c3ccccc23)n[nH]1,?,?,.,.,?,?
O=C(O)/C=C/C(=O)Nc1ccccc1-c1ccccc1NC(=O)/C=C/C(=O)O,.,.,.,.,.,.
c1ccc2c(c1)CCCC2C1=NCCN1 (stereo not drawn),.,.,.,?,.,.
c1ccc(OCCCN2CCCC2)cc1,.,.,.,.,.,.
CC(C)C[C@H]1CNC(=S)N1C[C@H]1CCCN1C[C@H](Cc1ccccc1)N1C[C@H](CC(C)C)N(CCc2ccccc2)C1=S,16µM,/,.,/,/,13µM
O=C(C[n+]1ccccc1)N/N=C/c1ccc(Cl)c(Cl)c1,.,.,.,.,.,.
CCc1ccc(NC(=O)C2CCCN(S(=O)(=O)c3cccc4cccnc34)C2)cc1 (stereo not drawn),16µM,/,/,/,/,18µM
CC1(C(=O)Nc2ncc(Cc3ccc(Br)cc3)s2)Cc2ccccc2C(=O)O1 (stereo not drawn),23µM,/,/,/,/,23µM
Cc1ccc(S(=O)(=O)NCC2CCC(C(=O)NCCc3ccc(Cl)cc3)CC2)cc1 (stereo not drawn),.,.,/,/,/,.
C/C=C(\C)C(=O)NCCN1C2=NC[C@@H](C)N2C[C@@H]1Cc1ccc(OC)cc1,.,.,.,.,.,.
CCc1ccccc1S(=O)(=O)Cc1ccc(C(=O)N2CCN(c3ccccc3OC)CC2)o1,13µM,?,.,?,.,8.2µM
CCCOc1ncnc2c1[nH]c1ccc(OC)cc12,8.2µM,.,.,.,.,6.5µM
Nn1c(SCC(=O)NC2CCS(=O)(=O)C2)nc2scc(-c3ccccc3)c2c1=O (stereo not drawn),.,.,.,.,.,.
COc1cc(/C=C/C(=O)Nc2ccc(C(C)=O)cc2)cc(OC)c1OC,21µM,?,.,.,.,?
O=C(OCc1cn([C@@H]2C[C@H](c3ccc(Cl)cc3)N(C(=O)C3CCCCC3)C[C@H]2O)nn1)c1ccccc1,?,/,.,/,/,.
CC(C)(C)c1ccc(OCCC(=O)OCC(=O)NC2CCCCC2)cc1,.,.,.,.,.,.
CN(C(=O)c1cccc(NC(=O)Cc2cccc(NC(=O)C3CCCN(C(=O)c4ccccc4)C3)c2)c1)C1CCC1 (stereo not drawn),?,/,.,.[9.22 µM],?,?
O=[N+]([O-])c1cc([N+](=O)[O-])c(Oc2cc(Cl)ccc2Cl)cc1NC1CCCCCCC1,?,.,.,.,.,18µM
Cc1cc(C)c(Cn2cnc3nc4c(cc3c2=O)CCCC4)c(C)c1,?,/,/,/,/,.
Cc1cc(OI)c(C(C)C)cc1-c1cc(C(C)C)c(OI)cc1C,.,/,/,.,.,?
